DT40 TDP1 CPT: DT40-hTDP1 cell growth loss with CPT; 12% of 420,000 active; chicken DT40 Tdp1-/-;hTDP1 cells + 20 nM CPT, ATP luminescence, 48 h; Potency, µM (titrated, usually from 46.2 µM), without a hit: at the highest dose activity change, negative = growth inhibition, usual class: inhibitors; AID 686979; note: potency is the fitted concentration of half-maximal effect; nearly all actives have a fitted effect of over 55% in size
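Chicken DT40 Tdp1-/- cells complemented with human TDP1, 400 cells/well, exposed to compounds plus 20 nM camptothecin for at least 48 h at 37 C; viability read as ATP content by CellTiter-Glo luminescence.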
ELG1 repair inh: inhibitors of ELG1-dependent DNA repair in HEK293T cells; HEK293T ELG1-luciferase reporter, luminescence, 16 h; DNA damage induced by 5-fluorouridine; Potency, µM (highest dose often 46.1 µM), without a hit: at the highest dose activity change, negative = inhibition, hits mostly inhibitors; 2.3% of 330,000 active; note: potency is the fitted concentration of half-maximal effect; nearly all actives have a fitted effect of over 55% in size
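HEK293T cells expressing luciferase-tagged ELG1 (2,000/well) received 5-Fluorouridine plus compound or DMSO for 16 hr at 37 °C. Luciferase was read by ONE-Glo luminescence after 30 min at room temperature.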
DT40 TDP1 no CPT: qHTS for Inhibitors of human tyrosyl-DNA phosphodiesterase 1 (TDP1): qHTS in cells in absence of CPT; DT40 Tdp1-/- hTDP1 cells, no CPT, ATP luminescence, 48 h; AID 686978, 2013; 15% of 420,000 active; Potency, µM (series often up to 46.2 µM), for the others: top-dose activity change, negative = growth inhibition, actives largely listed as inhibitors; note: potency is the fitted concentration of half-maximal effect; nearly all actives have a fitted effect of over 55% in size
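Compound effects on proliferation are scored in DT40 Tdp1-/-;hTDP1 cells in the absence of CPT. ATP levels (CellTiter-Glo luminescence) are recorded after a ≥48 hr, 37 °C incubation.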
IL-1B inflam inh: inhibitors of inflammasome signaling (IL-1 beta secretion). THP-1 LPS/ATP IL-1B secretion, AlphaLISA, 16 h; hits give low values. activity change, % at 57.5 µM. 4.7% of 360,000 active. AID 743279; in the data active = activity change below about -50%; inconclusive = mostly about -30% to -49%
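Secreted IL-1B measured by AlphaLISA bead assay after 16 h compound exposure of THP-1 cells; compounds (final up to 57.5 uM) added 1 h before LPS (250 ng/mL) and ATP (1.25 mM) stimulation; lower signal means less secretion.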
Gal4-VP16 FLuc: inhibits Gal4-VP16 luciferase reporter, ROR gamma counter-screen. 3.5% of 310,000 active. Potency, µM (series often up to 53.6 µM), for the others: at the highest dose activity, negative = inhibition, most hits filed as inhibitors. Drosophila S2 Gal4-VP16 UAS-luciferase, luminescence, 20 h;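 note: Gal4-VP16 expression switched on by copper sulfate through the metallothionein promoter; potency is the fitted concentration of half-maximal effect; nearly all actives have a fitted effect of over 50% in size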
RORg inh: blocks mouse ROR gamma transcriptional activity; P51450; Drosophila S2 Gal4-RORgamma UAS-luciferase reporter, 20 h; Potency, µM (series often up to 53.6 µM), for inactives: at the highest dose activity change, negative = inhibition, hits mostly inhibitors; 5.4% of 310,000 active; AID 2551; note: potency is the fitted concentration of half-maximal effect; nearly all actives have a fitted effect of over 60% in size
Target sequence (P51450 whole entry, looked up, the tested form may be a part): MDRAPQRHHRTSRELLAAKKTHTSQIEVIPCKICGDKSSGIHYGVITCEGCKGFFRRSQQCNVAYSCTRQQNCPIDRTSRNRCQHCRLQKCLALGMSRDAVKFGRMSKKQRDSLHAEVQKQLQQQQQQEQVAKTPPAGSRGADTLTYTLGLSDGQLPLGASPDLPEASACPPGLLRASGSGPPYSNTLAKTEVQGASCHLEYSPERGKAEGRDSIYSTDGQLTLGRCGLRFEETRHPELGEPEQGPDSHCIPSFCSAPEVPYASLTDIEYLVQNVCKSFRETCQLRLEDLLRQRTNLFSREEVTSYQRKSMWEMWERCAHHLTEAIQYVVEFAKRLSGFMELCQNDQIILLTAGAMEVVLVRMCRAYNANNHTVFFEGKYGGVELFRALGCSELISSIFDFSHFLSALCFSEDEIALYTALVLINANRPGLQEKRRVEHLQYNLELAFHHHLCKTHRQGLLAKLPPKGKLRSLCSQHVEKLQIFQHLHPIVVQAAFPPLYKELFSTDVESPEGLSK
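Stable Schneider cell line, Gal4 DNA-binding domain fused to ROR gamma, UAS-luciferase. Cmpd 1 hr RT → CuSO4 700 uM final → 20 hr RT → luciferase reagent 10 min → luminescence.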
Active calls of the source: *; ? = inconclusive; . = no result shown; [ ] = remark or other dose. Most compounds without a hit are left out; they make up all but 21% or so of the library. Unless noted, calls come from the whole dose curve; as a rule, active = well fitted curve in the direction sought with a large enough effect; inconclusive = small, poorly fitted or top-dose-only effect, or another doubt; inactive = no such curve, though single readings can be large; an effect the other way counts as inactive or inconclusive. % is set by controls: 0 for no effect and ±100 for the full control effect.

SMILES	DT40 TDP1 CPT	ELG1 repair inh	DT40 TDP1 no CPT	IL-1B inflam inh	Gal4-VP16 FLuc	RORg inh
CCOC(=O)c1cc(-c2ccccc2)n(CC(=O)NCc2ccccc2OC)c1C	16.4µM*	.	16.4µM*	.	.	.
CSc1nc(N)nc2c1ncn2CC(=O)NCc1ccccc1	?	-11.8%	?	40.9	.	.
COc1ccc(-c2nn(-c3ccccc3)cc2C(=O)NC2CC2)cc1	-20.9%	-9.7%	?	-6.3	.	.
O=C(CC1SC(N2CCCCC2)=NC1=O)Nc1cccc(C(=O)NCc2ccc(F)cc2)c1 (configuration not stated)	-27.0%	-26.9%	?	-1.1	.	.
COc1cccc(-c2nnc3sc(-c4cccs4)nn23)c1	14.6µM*	2.7%	16.4µM*	?	3.3%	6.0%
Cc1ccc(NC(/C=C/N(C)C)=C/C(=O)C(F)(F)F)c(C)c1	16.4µM*	?	16.4µM*	6.8	1.2%	13.7%
O=C1NC[C@@H](CCCCN2CCN(Cc3ccccc3)C(=O)C2=O)N(CCC2CCCCC2)C1=O	0.2%	.	-17.8%	-3.3	.	.
COC(=O)c1ccc(C(=O)OC)c(NC(=O)CSc2nc(-c3ccco3)cc(C(F)(F)F)n2)c1	?	.	?	18.0	.	.
N#C/C(C(N)=O)=c1/ccc2c(c1)N1C3=C(CCCC3)CC3CCCCC31N=2 (configuration not stated)	14.6µM*	20.6µM*	13µM*	-101.8*	?	-43.7%
Cc1ccc(N(CC(=O)Nc2ccc(Br)c(C)c2)S(=O)(=O)c2cccs2)cc1	?	.	-28.1%	.	.	.
COc1ccccc1S(=O)Cc1ccc(C(=O)NCc2ccccc2Cl)o1 (configuration not stated)	16.4µM*	?	?	-26.0	5.0%	-0.9%
C[C@@H]1COc2c(N3CCN(C)CC3)c(F)cc3c(=O)c(C(=O)O)cn1c23	.	.	.	.	6.1%[17 µM]	3.8%[16.9 µM]
O=C1c2ccccc2S(=O)(=O)c2cc(N3CCOCC3)ccc21	11.6µM*	.	20.6µM*	?	.	.
COc1cc(CNc2ncnc3c2ncn3[C@H]2CN(CCc3ccccc3)C[C@@H](CO)O2)cc(OC)c1OC	?	.	?	-17.2	.	.
CCOC(=O)c1cc(-c2ccccc2)n(CC(=O)Nc2ccc(OC)c(OC)c2)c1C	?	?	?	26.6	-12.2%	-16.4%
COc1ccccc1N1CCN(CC(O)COc2ccc(C)cc2C)CC1 (configuration not stated)	?	-12.9%	?	-64.7*	-1.5%	-1.6%
COc1ccc(NC(=O)/C(=C\c2ccc(F)cc2)NC(=O)c2ccco2)cc1	1.2%	11.2%	-24.1%	-8.8	-0.8%	-0.4%
CCN(Cc1ccncc1)Cc1ccc2c(c1)CN(C(=O)c1ccccc1-n1cccn1)CCO2	9.1%	.	-11.5%	.	.	.
CCOc1ccc(N=C2SC(C(=O)Nc3ccccc3C#N)C(N)=C2C(=O)Nc2ccc(Cl)cc2)cc1 (configuration not stated)	2.1%	-1.9%	3.8%	0.0	-9.2%	?
CCC1Oc2ccccc2N(CC(=O)NCCC2=CCCCC2)C1=O (configuration not stated)	16.4µM*	1.3%	25.9µM*	-17.4	3.3%	39.3%
O=S(=O)(Nc1ccc(S(=O)(=O)Nc2ccccc2)cc1)c1ccccc1	?	13.6%	-20.8%	11.9	-19.2%	?
CCCCCN=c1ccn(Cc2ccccc2)c2ccccc12	2.66µM*	.	2.11µM*	.	-5.1%	15.8µM*
CCCCn1c(SCc2nc(N)nc(Nc3ccccc3C)n2)nc2ccccc2c1=O	?	?	18.4µM*	-28.0	16.8%	0.7%
OCCN(CCO)c1ccc(C(c2ccccc2Cl)c2ccc(N(CCO)CCO)cc2Cl)c(Cl)c1	?	16.2%	18.4µM*	?	?	14.1µM*
COc1ccc(OCC(=O)NCc2ccc3c(c2)CCN3C(=O)c2ccc(F)cc2)cc1	-29.3%	.	?	.	.	.
SMILES	DT40 TDP1 CPT	ELG1 repair inh	DT40 TDP1 no CPT	IL-1B inflam inh	Gal4-VP16 FLuc	RORg inh
O=C(OCc1ccc(F)cc1)c1cc(S(=O)(=O)N2CCCCC2)ccc1N1CCOCC1	29.1µM*	-5.3%	11.6µM*	-5.1	.	.
COc1ccc(-c2c(-c3ccccc3OC)sc3ccccc23)cc1C=O	?	?	18.4µM*	20.2	.	.
CN(C)/C=C1\C(=O)ON=C1c1ccccc1	16.0%	-6.7%	-8.9%	0.0	-11.4%	-6.9%
O=S1(=O)N[C@@H](Cc2ccccc2)COc2cc(N3CCN(Cc4ccccc4F)CC3)ccc21	-29.5%	.	20.6µM*	-13.4	.	.
O=Nc1c(O)n(Cc2cccc(Cl)c2)c2ccccc12	0.6%	-3.4%	-28.0%	-67.6*	-21.6%	11.4%
CC1CN(c2cnn(C(C)C)c(=O)c2Cl)CC(C)O1 (configuration not stated)	-10.1%	9.8%	-1.4%	-17.1	6.3%	12.1%
C(=N\Nc1nc2ccccc2[nH]1)/c1ccc2c(c1)OCCO2	?	?	?	40.8	?	5.62µM*
Cc1cc(C)c(C)c(/C=C(/C#N)C(N)=S)c1C	2.8%	10.5%	-5.2%	5.6	15.8µM*	6.31µM*
COc1ccc(-c2nn(-c3ccccc3)cc2CNC[C@H]2O[C@@H](n3cnc4c(=O)[nH]c(N)nc43)[C@H](O)[C@@H]2O)cc1	-12.8%	.	-6.2%	18.5	.	.
Cc1cc(C)c2nc(NNC(=O)c3cc(-c4cccs4)nc4ccccc34)sc2c1	4.61µM*	?	5.17µM*	115.3	10µM*	1.78µM*
O=C(Nc1cccc(F)c1)C1CCCN(S(=O)(=O)c2cccc3cccnc23)C1 (configuration not stated)	18.4µM*	-7.0%	23.1µM*	-27.6	13.8%	27.7%
CC1(C(=O)NS(=O)(=O)c2ccc3c(c2)CCO3)CCN1C(=O)Cc1ccc(-c2ccccc2)cc1 (configuration not stated)	-3.8%	.	-9.4%	19.0	.	.
O=C1c2cccc(-c3ccc(C(F)(F)F)cc3)c2C2CC=CCN12 (configuration not stated)	?	.	?	44.3	.	.
C[C@@H]1CN([C@H](C)CO)C(=O)CCCn2cc(nn2)CO[C@H]1CN(C)C(=O)Nc1ccnc(N2CCOCC2)c1	0.4%	.	-10.0%	15.7	.	.
Cc1cc(C)c(NC(=S)NC(CO)(CO)CO)c(C)c1	17.5%	23.9%	-2.3%	-1.0	-0.5%	23.5%
COc1cccc(NC(=O)/C=C/c2ccc(S(=O)(=O)N3CCOCC3)cc2)c1	18.4µM*	?	?	-8.4	.	.

Bioassay records as filed in PubChem BioAssay.
